# Compounds with a hit are over-represented: about 10% of the library has one in this group of screens.
# Luciferase inh: Firefly luciferase inhibition profiling of diverse chemical library using quantitative high-throughput screening | Luciferin 4-monooxygenase (Photinus pyralis), P08659 | purified P. pyralis luciferase, luminescence, biochemical | Potency, µM (doses to about 115 µM), hits mostly inhibitors | actives 2.5% (n = 76,000); also: nearly all actives have a fitted effect of over 65% in size
#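 Cell-free enzyme assay, 10nM P. pyralis luciferase, luciferin and ATP each at 10uM. Inhibition profiled over a 6-point titration, read as luminescence.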
# NPR1 antag: Natriuretic polypeptide receptor (hNpr1) antagonism - Primary qHTS | Atrial natriuretic peptide receptor 1 (Homo sapiens), P16066 | actives 1.6% (n = 76,000) | HEK293 hNpr1 GloSensor cGMP, ANP-stimulated luminescence | Potency, µM (doses to about 46.3 µM), for inactives: at the highest dose activity change, negative = inhibition, actives largely listed as inhibitors; calls by dose curve; also: nearly all actives have a fitted effect of over 60% in size
#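 Compound pre-incubated 30 min at room temperature on GloSensor-loaded HEK293 cells stably carrying hNpr1 and the pGS-40F cGMP biosensor. Stimulation uses hNppA at 0.1 nM final; luminescence is taken at baseline and 20 min post-agonist.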
# NIH3T3 tox: Cytotoxic Profiling in NIH 3T3 Cell Line of Diverse Libraries Using Quantitative High-Throughput Screening; Potency, µM (series often up to 96.7 µM), inactives show top-dose activity change, negative = cytotoxicity, hits mostly inhibitors; NIH 3T3 viability, CellTiter-Glo ATP luminescence, 48-72 h; actives 4.3% (n = 94,000); AID 1345082, 2018; also: nearly all actives have a fitted effect of over 55% in size
#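 First NIH 3T3 cells are plated at 400 cells/well; next compound is pinned in; then plates incubate 48 or 72 hr at 37 °C; finally CellTiter-Glo is added and luminescence read after 10 min.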
# HEK cytotox: Cytotoxic Profiling in HEK 293 Cell Line of Diverse Libraries Using Quantitative High-Throughput Screening. Potency, µM (top dose mostly 115 µM), for the others: at the top dose activity change, negative = cytotoxicity, actives largely listed as inhibitors. HEK 293 viability, ATP luminescence (CellTiter-Glo), 48-72 h. actives 6.6% (n = 94,000); also: nearly all actives have a fitted effect of over 60% in size
#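 HEK 293 seeded at 250 cells/well receive compound via pintool. After 48 or 72 hr at 37 degree Celsius, 5% CO2 and 95% humidity, CellTiter-Glo is dispensed and luminescence read following 10 min at room temperature.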
# GPT2 inh: Primary qHTS assay for inhibitors of Glutamate pyruvate transaminase 2 (GPT2) | Recombinant GPT2, coupled pyruvate oxidase/HRP Amplex Red fluorescence | Potency, µM (doses to about 57.7 µM), for inactives: at the top dose activity change, negative = inhibition, usual class: inhibitors | actives 0.25% (n = 100,000); also: nearly all actives have a fitted effect of over 60% in size
#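 Inhibition is scored from Amplex Red fluorescence generated when pyruvate oxidase and HRP act on pyruvate released by GPT2. Reactions contain 10ng/uL enzyme, 250uM a-KG and 2mM L-alanine and run 30 min at room temperature.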
# * = called active by the depositor; i = inactive; ? = inconclusive; . = not tested or not shown; [ ] = dose if it differs, or a comment. Unless noted, calls follow the shape of the dose curve; as a rule, active = well fitted curve in the direction sought with a large enough effect; inconclusive = small, poorly fitted or top-dose-only effect, or another doubt; inactive = no such curve, though single readings can be large; an effect the other way counts as inactive or inconclusive. % is scaled to controls: 0 for no effect and ±100 for the full control effect; potency is read from the fitted curve at half-maximal effect.
SMILES,Luciferase inh,NPR1 antag,NIH3T3 tox,HEK cytotox,GPT2 inh
CNC(=O)c1cc(C2CC2)nc2c1c(C1CCN(C(=O)c3ccccn3)CC1)nn2C,.,.,-11.1%,i,.
COC1CCC(C(=O)N2CCc3c(n(CCOc4ccccc4)n(-c4ccccc4)c3=O)C2)CC1 (centres undefined),i,1.1%,20µM*,-7.2%,-9.9%
CC(C)NC(=O)c1cc(-c2ccc(Cl)nc2)nc2c1cnn2C,.,.,22.4µM*,?,-41.3%
COc1ccccc1CC(=O)N1CCCc2ncc(C(=O)Nc3cccc(Cl)c3)cc21,i,?,?,56.2µM*,i
O=c1cc(N2CCOCC2)oc2c(-c3ccc(F)cc3)nccc12,i,1.7%[70.6 µM],31.6µM*,?,2.0%[88.5 µM]
CCN1c2cc(C(=O)Nc3ccc(N(C)C)cc3)ccc2C(=O)N2CCCCCC21 (centres undefined),17.8µM*,-7.8%,?,39.8µM*,?
COCCc1noc(-c2nc(-c3ccc4c(c3)OCO4)no2)n1,17.8µM*,-17.1%,-4.3%,?,i
COc1ccc(C(=O)N2CCC3(CC2)N=C(c2ccc(C)cc2)NO3)cc1,?,-28.2%,-6.8%,?,-2.4%
CC(C)(O)CCc1cccc(C(=O)NCc2nc3ccccc3o2)c1,i,-0.5%,3.2%,i,-6.4%
CC1=C[C@@H](CNC(=O)c2cnccn2)[C@H](C(C)C)C[C@H]1Cc1nnc(-c2ccccc2F)o1,i,-21.9%,?,35.5µM*,-24.6%
O=C(NCCc1ccncc1)c1cccc2c1CCN2C(=O)Nc1ccc(F)cc1,0.251µM*,3.55µM*,?,?,-4.7%
CCN(CC)C(=O)CCc1c(C)nn(-c2ccc(F)cc2)c1Oc1ccccc1,i,-20.2%,?,?,1.2%
CN(C)c1ccc(C(=O)NC2CCN(c3cc(-c4ccc(Cl)cc4)[nH]n3)CC2)cc1,i,-2.9%,-18.6%,?,i
CCC(=O)N1CCN(c2nc3c(s2)CC(C(=O)N2CCCCC2)CC3)CC1 (centres undefined),i,-4.5%,-18.3%,-22.3%,1.8%
CCCC1CN(Cc2cccc(F)c2)C(=O)c2ccc(C)nc2O1 (centres undefined),.,.,?,50.1µM*,.
Cn1c2ccc(NC(=O)c3ccccc3)cc2c(=O)n2nc(C(=O)O)cc12,.,.,.,.,i
COc1ccc(N2CC(C(=O)NCc3cccc(F)c3)NC2=O)cc1 (centres undefined),i,15.5%,-32.0%,-8.5%,-0.9%
CCc1cc(=O)n(CC(=O)N2CCN(c3ccccc3F)CC2)c(N2CCOCC2)n1,i,-23.5%,?,39.8µM*,i
COCC(=O)NC1CCC12CCN(S(=O)(=O)c1ccc3c(c1)OCCO3)CC2 (centres undefined),.,.,-14.9%,-6.4%,1.4%
Cc1cc(C)c(CNC(=O)c2nc(-c3cccc(C(F)(F)F)c3)cc3[nH]ccc23)c(=O)[nH]1,i,-15.8%,?,39.8µM*,?
Cc1ccc(NC(=O)C2CCc3ncc(-c4ccsc4)n3C2)cc1C (centres undefined),i,-5.9%,?,?,i
Cc1ccc2cc(CCC(=O)N3CCOCC3)c(=O)[nH]c2c1,31.6µM*,-15.3%,3.0%,-4.3%,i
COc1cccc(-c2cc(C3CCN(C(=O)Nc4cc(C)ccc4C)CC3)[nH]n2)c1,i,-15.2%,?,?,i
COc1ccc(-c2cnc(Nc3ccc(CN4CCN(C)CC4)cc3)c3c2CCO3)cn1,?,-15.4%[70.6 µM],28.2µM*,?,i
N#Cc1cccc(CN2CC[C@H]3C(=O)NCCCCCCN(Cc4ccncc4)[C@@H]3C2)c1,i,-1.0%,-12.2%,i,i
SMILES,Luciferase inh,NPR1 antag,NIH3T3 tox,HEK cytotox,GPT2 inh
COc1cc(C)c2c(c1C)C[C@H](C(C)C(=O)NCc1cccs1)CC2 (some centres undefined),i,-8.6%[70.6 µM],35.5µM*,?,i
Cc1ccc(C(=O)N2CCC3(CC2)CC(=O)c2ccc(Cl)cc2O3)cc1,i,?,35.5µM*,?,-33.4%
O=C(Nc1ccc(=O)n2c1[C@@H]1C[C@@H](CN(C(=O)Nc3ccc(F)cc3)C1)C2)c1ccc2c(c1)OCO2,i,-13.1%,?,i,i
Cn1ccnc1C(=O)N1CCN(C(=O)N2CC3CC(C2)[C@H]2CCCC(=O)N2C3)CC1 (some centres undefined),i,-1.5%,i,-0.3%,-15.6%
Cc1ccccc1-c1nc(-c2c(C)noc2C)cc2cc(CN(C)C)oc12,i,3.9%[70.6 µM],28.2µM*,?,?
COc1cc(F)cc(-c2ccc(COc3ccc4c(cnn4CCC(=O)O)c3)cc2)c1,?,0.2%[70.6 µM],?,?,-3.1%[88.5 µM]
COc1cc(CNC2CCCCCCC2)ccc1OCC(O)CN1CCSCC1 (centres undefined),i,-8.5%,79.4µM*,?,i
CC1=C[C@@H](CNC(=O)c2ccnc(Cl)c2)[C@H](C(C)C)C[C@H]1Cc1nc2ccc(C)cc2[nH]1,i,?,17.8µM*,?,-12.5%
Fc1ccccc1-c1noc(-c2nc(C3CC3)no2)n1,4.47µM*,?,-21.2%,?,3.1%
Cc1noc(-c2cccc(F)c2)c1C(=O)NCc1cccc2ccccc12,i,1.1%,-16.7%,?,i
c1ccc(-c2noc(-c3nc(-c4ccccn4)no3)n2)cc1,i,-0.1%,-24.9%,-6.3%,i
CC(C)(C)CC(=O)Nc1nc2c(s1)C[C@@H]1[C@](C)(CO)[C@H](O)CC[C@@]1(C)[C@@H]2CC(=O)NC1CCCCC1,i,-0.8%,79.4µM*,?,i
CNC(=O)CC1C(=O)NCCN1CC(=O)Nc1cc(OC)cc(OC)c1 (centres undefined),i,-0.5%,-0.6%,-14.7%,i
Cc1cn2nc(C(=O)NCc3ccc(F)cc3F)cc2c(N(C)Cc2ccccc2)n1,i,1.9%,35.5µM*,?,-9.7%
Cn1ccc2c(C(=O)NCCC(N)=O)nc(-c3cccc(CO)c3)cc21,i,4.1%[70.6 µM],?,i,-2.6%[88.5 µM]
COCCCNC(=O)c1ccc2nnc(-c3cccc(C(F)(F)F)c3)n2c1,.,.,-23.0%,-9.3%,4.0%
